# Measurements as given in PubChem BioAssay (NCATS).
# A number with no mark means an inactive call. No stated cut-off is given here; in the data, active means potency below about 10 µM; inactive means the rest.
# Target: Lysosomal acid glucosylceramidase (Homo sapiens) (UniProt P04062)
# Experiment: Glucocerebrosidase-p2 (AID 348)
# Conditions: purified GBA, blue fluorogenic substrate, 40 min
# How it was run: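 Normal human glucocerebrosidase (0.2 nM) with blue fluorogenic substrate (80 uM final) in citrate/phosphate pH 5.9 with 10mM sodium taurocholate, 0.01% tween-20; 40 min RT, NaOH/glycine stop; fluorescence Ex 365/Em 440; AC50 from a titration from 0.6 nM upwards.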
# Potency means the concentration at half of the fitted maximal effect.
# Chain of Lysosomal acid glucosylceramidase (Homo sapiens) (P04062 whole entry, looked up): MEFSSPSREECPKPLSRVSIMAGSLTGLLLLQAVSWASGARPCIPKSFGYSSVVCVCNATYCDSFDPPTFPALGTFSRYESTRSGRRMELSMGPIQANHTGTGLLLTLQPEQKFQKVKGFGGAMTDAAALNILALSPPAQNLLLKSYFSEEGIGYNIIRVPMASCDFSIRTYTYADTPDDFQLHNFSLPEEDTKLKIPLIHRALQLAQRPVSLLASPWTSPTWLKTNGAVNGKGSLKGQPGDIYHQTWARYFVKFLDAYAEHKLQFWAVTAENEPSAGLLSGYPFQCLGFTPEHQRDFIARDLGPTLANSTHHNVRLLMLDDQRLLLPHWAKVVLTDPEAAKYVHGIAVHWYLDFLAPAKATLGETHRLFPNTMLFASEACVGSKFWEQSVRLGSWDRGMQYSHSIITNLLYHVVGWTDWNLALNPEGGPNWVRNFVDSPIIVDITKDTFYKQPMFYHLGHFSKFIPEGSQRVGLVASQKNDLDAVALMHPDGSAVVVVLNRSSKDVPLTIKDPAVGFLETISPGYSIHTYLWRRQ
row,Compound,Potency
1,COCCn1c(=O)c(C)nc2cnc(Nc3ccccc3)nc21,> 11.4 µM
2,COc1cccc(Cn2c(=O)cnc3cnc(N4CCN(C)CC4)nc32)c1,> 11.4 µM
3,N#Cc1cccc(-c2ccc3ncnc(NCc4ccccc4)c3c2)c1,> 11.4 µM
4,COc1ncc2nc(-c3cccs3)c(=O)n(C)c2n1,> 11.4 µM
5,Cc1ccccc1-c1ccc2ncnc(N3CCN(C)CC3)c2c1,> 11.4 µM
6,COc1ccccc1-c1ccc2ncnc(Nc3ccccc3)c2c1,> 11.4 µM
7,N#Cc1ccccc1-c1ccc2ncnc(NCc3cccs3)c2c1,> 11.4 µM
8,COc1ccccc1CNc1ncnc2ccc(-c3cccc(C#N)c3)cc12,> 11.4 µM
9,COc1ccccc1CNc1cc(-c2cccc(C#N)c2)ncn1,> 11.4 µM
10,Cc1nc2cnc(N3CCN(C)CC3)nc2n(C[C@H]2CCCO2)c1=O,> 11.4 µM
11,CC(C)(S)[C@H](N)C(=O)O,> 11.4 µM
12,FC(F)(F)c1ccccc1-c1ccc2ncnc(N3CCOCC3)c2c1,> 11.4 µM
13,FC(F)(F)c1ccccc1-c1ccc2ncnc(NCc3cccs3)c2c1,> 11.4 µM
14,COc1cccc(Cn2c(=O)c(C)nc3cnc(Nc4cccc(OC)c4)nc32)c1,> 11.4 µM
15,Cc1cnc(CNc2ncnc3ccc(-c4ccccc4C(F)(F)F)cc23)cn1,> 11.4 µM
16,CN1CCN(c2ccnc(-c3ccc(N(C)C)cc3)n2)CC1,> 11.4 µM
